PubChem BioAssay (NCI)
About 83,000 compounds went through this panel and 20% of them were active in at least one assay; those are over-represented in the sample as a whole.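 Interpretation: 100, growth as untreated; towards 0, rising growth inhibition; 0, no net growth; 0 to -100, cell death. Compounds scoring below 10 were considered active.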 Unmarked numbers belong to inactive results. Active and inactive are the calls of the source.

Key:
Assay in all cases: NCI-60 one-dose screen, 48 h (100 = growth as untreated, 0 = no growth, -100 = all killed)
Conditions in all cases: 10 µM unless noted
SR leukemia = tested on: SR leukemia
OVCAR-8 ovarian = tested on: OVCAR-8 ovarian
OVCAR-5 ovarian = tested on: OVCAR-5 ovarian
OVCAR-4 ovarian = tested on: OVCAR-4 ovarian
SK-OV-3 ovarian = tested on: SK-OV-3 ovarian
IGROV1 ovarian = tested on: IGROV1 ovarian
OVCAR-3 ovarian = tested on: OVCAR-3 ovarian
HS 578T breast = tested on: HS 578T breast
NCI/ADR-RES ovarian = tested on: NCI/ADR-RES ovarian
T-47D breast = tested on: T-47D breast
BT-549 breast = tested on: BT-549 breast
MDA-MB-435 melanoma = tested on: MDA-MB-435 melanoma
SW-620 colon = tested on: SW-620 colon
MCF7 breast = tested on: MCF7 breast
HCT-116 colon = tested on: HCT-116 colon
HCC-2998 colon = tested on: HCC-2998 colon
KM12 colon = tested on: KM12 colon

Structure (SMILES) | growth (SR leukemia) | growth (OVCAR-8 ovarian) | growth (OVCAR-5 ovarian) | growth (OVCAR-4 ovarian) | growth (SK-OV-3 ovarian) | growth (IGROV1 ovarian) | growth (OVCAR-3 ovarian) | growth (HS 578T breast) [%] | growth (NCI/ADR-RES ovarian) | growth (T-47D breast) | growth (BT-549 breast) | growth (MDA-MB-435 melanoma) | growth (SW-620 colon) | growth (MCF7 breast) | growth (HCT-116 colon) | growth (HCC-2998 colon) | growth (KM12 colon)
COc1cc(/C=C2\C(=O)N(c3c(Cl)cccc3Cl)c3ccccc32)cc(OC)c1OCCCCCCn1c2ccccc2c(=O)c2ccccc21 | 85.7% | 98.3% | 88.6% | 95.5% | 110% | 75.5% | 104% | 113 | 109% | 89.6% | 94.4% | 103% | 106% | 92% | 95.9% | 112% | 103%
Cc1ccc(S(=O)(=O)n2cc(C3C(Cl)C(=O)N3c3ccc(N4CCOCC4=O)cc3)c3ccccc32)cc1 (stereo not drawn) | 24.6% | 55.5% | 78.5% | 52.4% | 93.9% | 72.6% |  | 41.8 | 32.6% | 51% | 48.3% | -21.2% (active) |  | 20.8% | 16.5% | 86.6% | 85.6%
O=C(CCl)Nc1ccc2c(Nc3cc(O)ccc3Cl)ncnc2c1 | -22.5% (active) | -33.9% (active) | -74.7% (active) | -65.2% (active) | -4.95% (active) | -71.2% (active) | -83.4% (active) |  | -39.8% (active) | -52.4% (active) | -78.5% (active) | -69.4% (active) | -60.6% (active) | -57.9% (active) | -74.5% (active) | -3.99% (active) | -64.7% (active)
Fc1ccc(COc2ccc(Nc3ncnc4sc5c(c34)CCCC5)cc2)cc1 | 95.8% | 101% | 112% | 110% | 92.6% | 95.3% | 93.2% | 98.8 | 95.9% | 86.6% | 99.1% | 96.1% | 92% | 88.2% | 93.7% | 104% | 90.1%
CS(=O)(=O)Cc1cnc(C2OCCO2)s1 | 123% | 104% | 106% | 100% | 139% | 97.5% | 96.3% | 106 | 103% | 129% | 97.6% | 109% | 113% | 96.4% | 98.8% | 107% | 88.9%
S=c1[nH]c2cc(Cl)ccc2o1 | 48.5% | 115% | 92.5% | 103% | 108% | 118% | 114% | 88.6 | 106% | 92.3% | 99.8% | 96.5% | 94.2% | 105% | 91.1% | 115% | 100%
CCOC(=O)c1n[nH]n2c1nc(=O)c1cnn(C)c12 | 85.3% | 102% | 112% | 102% | 101% | 108% | 101% | 105 | 103% | 96.5% | 133% | 105% | 108% | 92.8% | 114% | 100% | 95.7%
Cc1nc2ccccc2c(/C=C/c2ccc(C(F)(F)F)cc2)c1C(=O)/C=C/c1ccccc1 | 8.57% (active) | -13% (active) | -75.7% (active) | -1.62% (active) | 48.2% | -37.3% (active) | -62.7% (active) |  | -33.8% (active) | -18.6% (active) | -0.148% (active) | -39.2% (active) | -40.8% (active) | 4.74% (active) | -74.9% (active) | -74.7% (active) | 4.07% (active)
CCN1C(=O)N(CC)C2C1NN=c1s/c(=C\c3cc4ccccc4[nH]3)c(=O)n12 (stereo not drawn) | 22.8% |  | 33.9% | 32.9% | 31.7% | 12.1% |  | 13.8 | 3.61% (active) | 2.04% (active) | 12.2% | -9.5% (active) | 19.8% | 3.88% (active) | 9.85% (active) | 10.3% | 10.3%
CN(Cc1cnc2nc(N)nc(N)c2n1)c1c(Cl)cc(C(=O)NC(CCC(=O)O)C(=O)O)cc1Cl (stereo not drawn) | 42.4% | 17.8% | 48.7% | 55.1% | 56.3% | 28.3% | 48.1% | 66.1 | 35.1% | 53.2% | 21.9% | 25.7% | 29.1% | 19.2% | 18.9% | 20.9% | 29.6%
CCOc1ccc(NC(=O)c2cc(OC)c(OC)c(OC)c2)cc1 | 24.7% | 49.5% | 94% | 65% | 40.6% | 53.1% | -3.43% (active) | 26.8 | 11.5% | 37.2% | 44.5% | -10.9% (active) | 31.6% | 20.8% | 18% | 55.5% | 22.8%
Cc1ccc(/C=C/C(=O)c2ccc(NC(=O)CSc3nc4c([nH]3)c(=O)n(C)c(=O)n4C)cc2)c(C)c1 | 30.4% | 40.3% | 124% | 36.9% | 30.9% | 36.3% | 13.8% | 27.4 | 82.7% | 37.2% | 69.9% | 60.7% |  | 39.8% | 5.13% (active) | 45.1% | 37.5%
C=CCn1c(SCC(=O)Nc2ccc(C(=O)/C=C/c3cc(OC)c(OC)c(OC)c3)cc2)nnc1-c1cc(-c2ccc(OC)cc2)nc2ccccc12 | 50.9% | 72.8% | 105% | 90% | 98% | 98.5% | 93.4% | 90.4 | 96.4% | 84.9% | 90.1% | 100% | 90.8% | 64.4% | 67.8% | 107% | 94%
CCN(CC)CCNC(=O)c1ccc(-c2nc3ccc4[nH]ncc4c3c3c2CCCC3)cc1 | 6.02% (active) | 59% | 87.3% | 76.1% | 44.1% |  | 78.4% | 41.6 | 70.9% | 44.6% | 59.5% | 42.9% | 28.4% | 62.4% | 24.1% | 84.3% | 46.2%
O=C1/C=C/[C@@H](O)[C@@H]2C[C@@H](O)C[C@H]2/C=C/CCC[C@H](CCOCc2ccccc2)O1 | -7.43% (active) | 9.04% (active) | 8.12% (active) | 25.8% | 31.3% | 15.1% | -45.8% (active) |  | 6.93% (active) | 15.6% | 7.15% (active) | 7.86% (active) | -23.8% (active) | -10.3% (active) | -71.1% (active) | 3.47% (active) | -60.5% (active)
Oc1c(Cl)cc(Cl)c2ccc(Cn3cc(-c4cccc(C(F)(F)F)c4)nn3)nc12 | -15.6% (active) | 80% | 94.5% | 65.9% | 107% | 85.2% | 15% | 74.9 | 104% | 58.9% | 75% | 73.9% | 28.7% | 42.3% | 14% | 99.5% | 100%
O=c1oc2c(cnc3ccccc32)cc1-c1cccs1 | 103% |  | 108% | 100% | 106% | 99.7% | 119% | 99 | 104% | 95.9% | 96.9% | 103% | 103% | 98.1% | 91.1% | 117% | 
COc1ccc2nc(Cl)c(/C=C/C(=O)c3ccc(NC(=O)CSc4nnc(-c5ccc(Cl)c(Cl)c5)n4-c4ccccc4)cc3)cc2c1 | 98.6% | 92.1% | 102% | 103% |  | 76.3% | 105% | 89.3 | 102% | 83.5% | 80% | 95.6% | 92.3% | 82.5% | 68.6% | 105% | 98.4%
CCOC(=O)c1c(NC(=O)CSc2n[nH]c3nc4ccccc4n23)sc(CC)c1C | -28.6% (active) |  | 82% | 98.1% |  | 20.4% |  | 102 | 95.2% | 97.1% | 137% | 103% | 104% | 91.9% | 93.9% | 105% | 98.3%
